Experimental data reported in PubChem BioAssay (NCATS).
Results filed as inconclusive are left out. A number with no mark means an inactive call. Active and inactive are the calls of the source. Calls come from the whole dose curve; as a rule, active = well fitted cell-killing curve with a large enough effect; inconclusive = small, poorly fitted or top-dose-only effect, or effect the other way; inactive = no such curve, though single readings can be large or run the other way. Non-standard residues stand in square brackets, D forms with d. Residues, ends and D or L forms follow the SMILES beside them. *: point of attachment. Nva = CCC[C@H](N)C(=O)O; Cbz = O=C(OCc1ccccc1)*

Assay: Quantitative High-Throughput drug screen in 47 multiple myeloma cell lines against the NCATS MIPE library collection: EJM_DSMZ cell viability assay (AID 1918926; note: nearly all actives have a fitted effect of over 30% in size)
Conditions: EJM myeloma cell viability, CellTiter-Glo ATP, 48 h; series mostly up to 45.8 µM; viability, % of control: at the top concentration
Text: PI: Beverly A. Mock Ph.D.
Laboratory of Cancer Biology and Genetics,
Center for Cancer Research, National Cancer Institute,
National Institute of Health, Bethesda, Maryland
Drug resistance and disease progression are common in multiple myeloma (MM) patients, underscoring the need for new therapeutic combinations. […] We hypothesized that effective combinations would reduce MYC expression and enhance p16 activity. […] These preclinical data identify potentially useful drug combinations for evaluation in drug-resistant MM and reveal potential mechanisms of combined drug sensitivity.
Described herein is the primary MIPE qHTS used to cherrypick compounds. Validated compounds were then further tested for potential synergistic activiy.
[1] Peat TJ, Gaikwad SM, Dubois W, Gyabaah-Kessie N, Zhang S, Gorjifard S, Phyo Z, Andres M, Hughitt VK, Simpson RM, Miller MA, Girvin AT, Taylor A, Williams D, D'Antonio N, Zhang Y, Rajagopalan A, Flietner E, Wilson K, Zhang X, Shinn P, Klumpp-Thomas C, McKnight C, Itkin Z, Chen L, Kazandijian D, Zhang J, Michalowski AM, Simmons JK, Keats J, Thomas CJ, Mock BA. Drug combinations identified by high-throughput screening promote cell cycle transition and upregulate Smad pathways in myeloma. Cancer Lett. 2023 Aug 1;568:216284. doi: 10.1016/j.canlet.2023.216284. Epub 2023 Jun 24. PMID: 37356470; PMCID: PMC10408729.
SEQUENCE No. (e.g., 1, 2, 3, etc.); […] (e.g., Cells, Incubation, Reagent, etc.); VALUE and DESCRIPTION.
1; Cells; 5 uL; white, solid bottom 1536-well Greiner assay plate.
2; Compounds; 23 nL; Kalypsis pin tool (Wako USA) equipped with a 1536-well pin head to transfer to the assay plates.
3; Incubation; 48 hours; 37C incubation.
4; Reagent;5uL; CellTiter Glo (Promega).
5; Detector; 425V; Luminescence; Viewlux PerkinElmer.
NOTES (numbers refer to Sequence numbers above)
1. The cell-based screening methods employed in this study were like those previously published. Briefly, the corresponding myeloma cell lines were screened in 1,536-well plates with 500 cells, 5-uL per well for inhibition of cell viability (assessed by measuring ATP levels with CellTiterGlo).
2. NCATS MIPE 4.0 library of approved and investigational drugs were added using the Kalypsis pin tool. Wells treated with DMSO only for 100% viability and media only wells for 0% viability were used as controls.
3. The assay plates were covered and incubated for 48 hours in a 37C, 5% CO2 incubator with controlled humidity.
4. After 48 hours, CellTilter-GloTM luminescent substrate mix (Promega) reagent was added to the assay plate and plates we incubated for 5 min at room temperature.
5. Signal was measured as median relative luminescence units on a ViewLux (PerkinElmer) multiplate reader.
[1] Heske CM, Davis MI, Baumgart JT, Wilson K, Gormally MV, Chen L, Zhang X, Ceribelli M, Duveau DY, Guha R, Ferrer M, Arnaldez FI, Ji J, Tran HL, Zhang Y, Mendoza A, Helman LJ, Thomas CJ. Matrix Screen Identifies Synergistic Combination of PARP Inhibitors and Nicotinamide Phosphoribosyltransferase (NAMPT) Inhibitors in Ewing Sarcoma. Clin Cancer Res. 2017 Dec 1;23(23):7301-7311. doi: 10.1158/1078-0432.CCR-17-1121. Epub 2017 Sep 12. PMID: 28899971; PMCID: PMC6636827.
Potency is the fitted concentration of half-maximal effect.

Row | SMILES | Potency | viability, % of control [%]
1 | COc1cc2c(cc1OC)[C@@H]1C(=O)c3ccc4c(c3O[C@@H]1CO2)C=CC(C)(C)O4 | 8.33 µM (active) | –
2 | Cn1cnc(=N)c2[nH]cnc21 | 0.526 µM (active) | –
3 | Cc1cn([C@@H]2O[C@H](CO)[C@@H](O)[C@H]2F)c(=O)[nH]c1=O | – | 115
4 | CN[C@H](CC(C)C)C(=O)N[C@H]1C(=O)N[C@@H](CC(N)=O)C(=O)N[C@@H]2C(=O)N[C@H]3C(=O)N[C@H](C(=O)N[C@H](C(=O)O)c4cc(O)cc(O)c4-c4cc3ccc4O)[C@H](O)c3ccc(c(Cl)c3)Oc3cc2cc(c3O[C@@H]2O[C@H](CO)[C@@H](O)[C@H](O)[C@@H]2O[C@H]2C[C@](C)(N)[C@H](O)[C@H](C)O2)Oc2ccc(cc2Cl)[C@H]1O | – | 124
5 | Cc1[nH]c(C=C2C(=O)Nc3ccccc32)c(C)c1CCC(=O)O | 5.9 µM (active) | –
6 | CC(Cc1ccc(O)c(O)c1)(NN)C(=O)O (stereo not given) | – | 87.2
7 | C[C@@H](Oc1ccc2[nH]nc(C=Cc3cnn(CCO)c3)c2c1)c1c(Cl)cncc1Cl | 4.18 µM (active) | –
8 | COC1=C(OC)C(=O)C(CC=C(C)CCC=C(C)CCC=C(C)CCC=C(C)CCC=C(C)CCC=C(C)CCC=C(C)CCC=C(C)CCC=C(C)CCC=C(C)C)=C(C)C1=O | – | 110
9 | O=c1c(O)c(-c2ccc(O)c(O)c2)oc2cc(O)ccc12 | 20.9 µM (active) | –
10 | NC(=O)Nc1cc(-c2ccc(CN3CCOCC3)cc2)sc1C(N)=O | 20.9 µM (active) | –
11 | C[C@@H]1C(=O)O[C@H]2CC34[C@H]5C[C@@H](C(C)(C)C)C36[C@H](OC(=O)[C@@H]6O)O[C@@]4(C(=O)O5)[C@]21O (stereo not given in full) | – | 92.4
12 | CCOc1cc2c(c(F)c1OCC)C(=N)N(CC(=O)c1cc(N3CCOCC3)c(OC)c(C(C)(C)C)c1)C2 | 20.9 µM (active) | –
13 | COc1ccc(S(=O)(=O)Nc2cc(-c3c(O)ccc4ccccc34)c(O)c3ccccc23)cc1 | 23.5 µM (active) | –
14 | COC[C@H](NC(=O)c1cnc(C)s1)C(=O)N[C@@H](COC)C(=O)N[C@@H](Cc1ccccc1)C(=O)[C@@]1(C)CO1 | 0.166 µM (active) | –
15 | CC(C)(O)[C@H]1CC[C@@](C)([C@H]2[C@@H](O)C[C@@]3(C)[C@@H]4C[C@H](O[C@@H]5O[C@H](CO)[C@@H](O)[C@H](O)[C@@H]5O)[C@H]5C(C)(C)[C@@H](O[C@@H]6OC[C@@H](O)[C@H](O)[C@@H]6O)CC[C@@]56C[C@@]46CC[C@]23C)O1 | – | 102
16 | C=C(C)[C@@H]1CC[C@]2(C(=O)O)CC[C@]3(C)[C@H](CC[C@@H]4[C@@]5(C)CC[C@H](O)C(C)(C)[C@@H]5CC[C@]43C)[C@@H]12 | – | 98.7
17 | O=C(C=Cc1ccc(CN(CCO)CCc2c[nH]c3ccccc23)cc1)NO | 0.235 µM (active) | –
18 | OC[C@H]1OC(O)C[C@@H](O)[C@H]1O (stereo not given in full) | – | 101
19 | N#CC(=Cc1ccc(O)c(O)c1)C(=O)NCc1ccccc1 | 14.8 µM (active) | –
20 | C[C@]12CCC(=O)C=C1[C@@H]1CC1[C@H]1[C@H]3[C@@H]4C[C@H]4[C@@]4(CCC(=O)O4)[C@@]3(C)CC[C@H]12 (stereo not given in full) | – | 64.4

Row | SMILES | Potency | viability, % of control [%]
21 | Oc1cc(-c2nc(-c3ccccc3)[nH]c2-c2ccncc2)ccc1Cl | 18.7 µM (active) | –
22 | CC(Oc1ccc(O)cc1)(P(=O)(O)O)P(=O)(O)O | – | 93.8
23 | C=Cc1c(C)c2cc3nc(cc4[nH]c(cc5nc(cc1[nH]2)C(C)=C5CCC(=O)O)c(CCC(=O)OC)c4C)[C@@]1(C)C3=CC=C(C(=O)OC)[C@H]1C(=O)OC | 0.0372 µM (active) | –
24 | CCN(CC)CCCCNc1ncc2c(n1)N(C)C(=O)N(c1c(Cl)c(OC)cc(OC)c1Cl)C2 | 18.7 µM (active) | –
25 | CN(C)c1ccc(C(=O)NCCCCCCC(=O)NO)cc1 | 1.87 µM (active) | –
26 | C=CC1=C(C(=O)O)N2C(=O)[C@@H](NC(=O)C(=NO)c3csc(N)n3)[C@H]2SC1 | – | 95.8
27 | OCc1ccccc1O[C@@H]1O[C@H](CO)[C@H](O)[C@H](O)[C@H]1O | 10.5 µM (active) | –
28 | CN[C@@H]1C[C@H]2O[C@@](C)([C@H]1OC)n1c3ccccc3c3c4c(c5c6ccccc6n2c5c31)C(=O)N[C@H]4O | 0.526 µM (active) | –
29 | CCCCC(=O)O[C@]1(C(=O)CO)[C@@H](C)C[C@H]2[C@@H]3CCC4=CC(=O)C=C[C@]4(C)[C@@]3(F)[C@@H](O)C[C@@]21C | – | 84.4
30 | CC(N[C@H]1CCCC[C@H]1NC(=O)c1ccc(Cl)cc1)c1cccc2ccccc12 (stereo not given in full) | 20.9 µM (active) | –
31 | CC(C)[C@H](CO)Nc1nc(Nc2cccc(Cl)c2)c2ncn(C(C)C)c2n1 | 23.5 µM (active) | –
32 | CC(=O)C1=C(O)C=C2Oc3c(C(C)=O)c(O)c(C)c(O)c3C2(C)C1=O (stereo not given) | – | 100
33 | CC(C)(C)[N+]([O-])=Cc1ccc(S(=O)(=O)O)cc1S(=O)(=O)O | – | 99.6
34 | N[C@H]1CN(c2c(F)cc3c(=O)c(C(=O)O)cn(C4C[C@@H]4F)c3c2Cl)CC12CC2 (stereo not given in full) | – | 94.9
35 | O=S(=O)(O)CCSSCCS(=O)(=O)O | – | 99.6
36 | COC1=C2C[C@@H](C)C[C@H](OC)[C@@H](O)[C@@H](C)C=C(C)[C@H](OC(N)=O)[C@@H](OC)C=CC=C(C)C(=O)NC(=CC1=O)C2=O | 0.372 µM (active) | –
37 | O=C(O)[C@H](CC(=O)N1C[C@@H]2CCCC[C@H]2C1)Cc1ccccc1 | – | 104
38 | CCN(CC)Cc1ccc2cc(COC(=O)Nc3ccc(C(=O)NO)cc3)ccc2c1 | 1.05 µM (active) | –
39 | CC(C)OC(=O)[C@H](C)N[P@](=O)(OC[C@H]1O[C@@H](n2ccc(=O)[nH]c2=O)[C@](C)(F)[C@H]1O)Oc1ccccc1 | – | 89
40 | CCC[C@@H](C=O)NC(=O)[C@H](CC(C)C)NC(=O)[C@H](CC(C)C)NC(=O)OCc1ccccc1 (Cbz-Leu-Leu-[Nva]-aldehyde) | 1.48 µM (active) | –
